Reference: PubChem BioAssay (NCATS)
Records with an inconclusive call do not appear. The source made the active and inactive calls. The call rests on the fitted dose curve; in most records, active means well fitted inhibition curve with a large enough effect; inconclusive means small, poorly fitted or top-dose-only effect; inactive means flat fitted curve, though single readings scatter.

Experiments:
[1] = qHTS profiling for inhibitors of Plasmodium falciparum proliferation (AID 504749); further: nearly all actives have a fitted effect of over 60% in size;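 on activity, negative = inhibition: 0% = DMSO vehicle and full inhibition = artemisinin control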; settings: P. falciparum in erythrocytes, SYBR Green DNA, 72 h
In short: (§1)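 Quantitative HTS: compounds pinned into medium, infected erythrocytes added (0.3% parasitemia, 2.5% hematocrit), 72 h culture at 37 C under 5% CO2. Saponin/Triton lysis with SYBR Green I, overnight RT, then fluorescence read.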

[2] = tested on: 3D7; test: as above; settings: P. falciparum in erythrocytes, SYBR Green DNA, 72 h; series mostly up to 28.7 µM
In short: as §1

[3] = tested on: 7G8; test: as above; settings: P. falciparum in erythrocytes, SYBR Green DNA, 72 h; series mostly up to 28.7 µM
In short: as §1

[4] = tested on: AA1029; test: as above; settings: P. falciparum in erythrocytes, SYBR Green DNA, 72 h; series mostly up to 28.7 µM
In short: as §1

[5] = tested on: AS120; test: as above; settings: P. falciparum in erythrocytes, SYBR Green DNA, 72 h; series mostly up to 28.7 µM
In short: as §1

[6] = tested on: ATS189; test: as above; settings: P. falciparum in erythrocytes, SYBR Green DNA, 72 h; series mostly up to 28.7 µM
In short: as §1

[7] = tested on: ATS95; test: as above; settings: P. falciparum in erythrocytes, SYBR Green DNA, 72 h; series mostly up to 28.7 µM
In short: as §1

[8] = tested on: C2A; test: as above; settings: P. falciparum in erythrocytes, SYBR Green DNA, 72 h; series mostly up to 28.7 µM
In short: as §1

[9] = tested on: CP185; test: as above; settings: P. falciparum in erythrocytes, SYBR Green DNA, 72 h; series mostly up to 28.7 µM
In short: as §1

[10] = at 28.7 µM (top of the series), parasite line A
[11] = at 28.7 µM (top of the series), parasite line B
Potency means the concentration at half of the fitted maximal effect.

CC(=O)Nc1ccc(OCC(O)CNC(C)C)cc1 (configuration not stated)
inactive: activity, negative = inhibition [1, 10] 13.4% | activity, negative = inhibition [1, 11] 11.8% | Potency [2] | Potency [3] | Potency [4] | Potency [5] | Potency [6] | Potency [7] | Potency [8] | Potency [9]

O=C(O)Cc1csc(-c2ccc(Cl)cc2)n1
inactive: activity, negative = inhibition [1, 10] 1.5% | activity, negative = inhibition [1, 11] 8.07% | Potency [2] | Potency [3] | Potency [4] | Potency [5] | Potency [6] | Potency [7] | Potency [8] | Potency [9]

COc1ccc(C(Cl)=C(c2ccc(OC)cc2)c2ccc(OC)cc2)cc1
active: Potency ([1]; parasite line A) 3.98 µM | Potency ([1]; parasite line B) 3.98 µM

CN1CCN(C2=Nc3ccccc3Sc3ccc(Cl)cc32)CC1
inactive: activity, negative = inhibition [1, 10] -8.05% | activity, negative = inhibition [1, 11] -25.1% | Potency [6] | Potency [8] | Potency [9]

CC(C)(C)NC[C@H](O)COc1nsnc1N1CCOCC1
active: Potency [2] 6.31 µM | Potency [3] 0.631 µM | Potency [6] 5.62 µM

Oc1ccc(Cl)cc1Cc1cc(Cl)ccc1O
active: Potency ([1]; parasite line B) 11.2 µM | Potency [3] 11.2 µM | Potency [4] 10 µM | Potency [5] 7.08 µM
inactive: Potency [2] | Potency [8]

COc1cc(N)c(Cl)cc1C(=O)NC1CCN(Cc2ccccc2)CC1
inactive: activity, negative = inhibition ([1]; at 12.8 µM (top of the series), parasite line B) -11.7% | Potency [2] | Potency [4] | Potency [5] | Potency [6] | Potency [7] | Potency [8] | Potency [9]

O=C(O)CCc1nc2ccccc2[nH]1
active: Potency [2] 0.0045 µM

CCN(CC)CCOc1ccc2c(c1)C(=O)c1cc(OCCN(CC)CC)ccc1-2
active: Potency [3] 7.94 µM | Potency [6] 11.2 µM | Potency [8] 10 µM | Potency [9] 12.6 µM

CC(C)[N+](C)(C)CC(O)COc1cccc2ccccc12 (configuration not stated)
inactive: Potency [5] | Potency [6] | Potency [7]

O=S(c1cc(Cl)cc(Cl)c1O)c1cc(Cl)cc(Cl)c1O
inactive: Potency [3]

Cc1cc2c(OCC(CNC(C)(C)C)OC(=O)c3ccccc3)cccc2[nH]1 (configuration not stated)
inactive: Potency [9]

CN1CCC[C@@H]1CCO[C@](C)(c1ccccc1)c1ccc(Cl)cc1
active: Potency [3] 10 µM
inactive: activity, negative = inhibition [1, 11] -15.8% | Potency [2] | Potency [5] | Potency [6] | Potency [8] | Potency [9]

CN(CCCN1c2ccccc2CCc2ccccc21)CC(=O)c1ccc(Cl)cc1
inactive: Potency [8]
active: Potency [3] 1.41 µM | Potency [4] 7.94 µM | Potency [5] 12.6 µM | Potency [7] 10 µM

OC(C#CCN1CCCC1)(c1ccccc1)c1ccccc1
inactive: activity, negative = inhibition [1, 11] -24.9% | Potency [2] | Potency [8]
active: Potency [3] 11.2 µM

CN1CCc2cccc3c2[C@H]1Cc1ccc(O)c(O)c1-3
active: Potency [2] 7.94 µM | Potency [3] 2.24 µM | Potency [4] 8.91 µM | Potency [5] 7.94 µM | Potency [7] 8.91 µM

NC1CCN(c2nc3c(cc2F)c(=O)c(C(=O)O)cn3-c2ccc(F)cc2F)C1 (configuration not stated)
inactive: Potency [6]

Cc1ccc2c(Br)cc(Br)c(O)c2n1
active: Potency ([1]; parasite line B) 12.6 µM | Potency [3] 7.08 µM | Potency [5] 8.91 µM | Potency [9] 10 µM

CC1=C(C(=O)O)N2C(=O)[C@@H](NC(=O)[C@H](N)c3ccccc3)[C@H]2SC1
inactive: activity, negative = inhibition [1, 10] 3.04% | Potency [2] | Potency [3] | Potency [4] | Potency [5] | Potency [6] | Potency [7] | Potency [8] | Potency [9]

CN(C)CCOC(c1ccc(Cl)cc1)c1ccccn1 (configuration not stated)
inactive: activity, negative = inhibition [1, 10] 5.62% | Potency [2] | Potency [8]

O=C(NC1CCN(CCc2c[nH]c3ccccc23)CC1)c1ccccc1
active: Potency [3] 10 µM
inactive: activity, negative = inhibition [1, 11] -5.78% | Potency [5] | Potency [6] | Potency [7] | Potency [8] | Potency [9]

O=C(CN1CCN(Cc2ccc3c(c2)OCO3)CC1)N1c2ccccc2Sc2ccccc21
active: Potency [3] 7.94 µM | Potency [5] 10 µM | Potency [6] 8.91 µM | Potency [8] 11.2 µM

Cn1c(=O)c2[nH]c(Br)nc2n(C)c1=O
inactive: activity, negative = inhibition [1, 11] -4.72% | Potency [2] | Potency [3] | Potency [5] | Potency [6] | Potency [7] | Potency [8] | Potency [9]

CCNC(=O)/C=C/c1cccc(Br)c1
inactive: activity, negative = inhibition [1, 11] -15.2% | Potency [2] | Potency [3] | Potency [4] | Potency [5] | Potency [7] | Potency [8] | Potency [9]

CC(C)(Cc1c[nH]c2ccccc12)NCC(O)COc1ccccc1C#N (configuration not stated)
active: Potency [3] 8.91 µM | Potency [4] 8.91 µM

CN1CCN(c2c(F)cc3c(=O)c(C(=O)O)cn4c3c2SCC4)CC1
inactive: activity, negative = inhibition [1, 11] -29% | Potency [2]

COC(=O)C(c1ccccc1Cl)N1CCc2sccc2C1 (configuration not stated)
inactive: Potency [8]
active: Potency [3] 10 µM

CCCCCCCCCCCCOCCOCCOCCOCCOCCOCCOCCOCCOCCO
inactive: activity, negative = inhibition [1, 11] -26% | Potency [4]
active: Potency [3] 12.6 µM

O=[N+]([O-])c1cccc(S(=O)(=O)NCCNS(=O)(=O)c2cccc([N+](=O)[O-])c2)c1
inactive: activity, negative = inhibition [1, 10] -25.4% | Potency [2] | Potency [6] | Potency [7] | Potency [8] | Potency [9]

COc1ccc(C(=O)c2ccccc2O)c(O)c1
inactive: activity, negative = inhibition ([1]; at 12.8 µM (top of the series), parasite line A) -29.2% | Potency [2] | Potency [4] | Potency [6] | Potency [7] | Potency [8] | Potency [9]
active: Potency [3] 3.16 µM | Potency [5] 3.98 µM

CCCN(CCc1cccs1)[C@H]1CCc2c(O)cccc2C1
active: Potency ([1]; parasite line B) 4.47 µM | Potency [2] 14.1 µM | Potency [3] 1 µM | Potency [4] 5.01 µM | Potency [5] 7.08 µM | Potency [6] 7.94 µM | Potency [7] 7.94 µM | Potency [8] 11.2 µM | Potency [9] 11.2 µM
